# Assay results: article PMC6212833
# Among all 2,000 compounds or so, about 15 (0.8%) showed an effect of 50% or more. Only a selection was taken, and strong results are over-represented in it overall.
# System: Balamuthia mandrillaris (ATCC PRA-291) trophozoites, axenic culture
# Assay: primary screen, percent inhibition; higher = more effect of the substance;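 further: 0% = vehicle wells and 100% = lysate wells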
# Settings: 20 µM
# Protocol: Screening of a clinically approved library of compounds, compiled by the Small Molecule Discovery Center (SMDC) at the UCSF, was completed at 20 µM in 0.2% DMSO. All 2,177 drugs in the library were stored as 10 mM stocks dissolved in 100% DMSO (Sigma-Aldrich) at −20°C. B. mandrillaris amoebae were resuspended in axenic medium and distributed into opaque 384-well plates (Corning) at a density of 3,000 amoebae per well using a BioMek NX liquid handler. Negative-control wells were treated with vehicle only (0.2% DMSO in axenic medium), and positive-control wells simulating total destruction of amoebae were seeded with amoeba lysate generated by 3 consecutive freeze-thaw cycles. Following 72 h of incubation, 30 µl of CellTiter Glo reagent (CTG; Promega) was added to each well. The luminescence was measured with a Promega GloMax-Multi+ plate reader at 2, 4, and 8 h after CTG addition. […] The B-score, representing a plate-based statistical approach for correcting row, column, and edge effects, was also calculated for each compound in the library (75).
row,Structure (SMILES),% Inhibition [%]
1,O=C(O)P(=O)(O)O,19.1
2,Cc1ccc(S(=O)(=O)NC(=O)NN2CC3CCCC3C2)cc1 (centres unmarked),10.2
3,C=CCNc1nc(NCC=C)nc(N2CCN(C(c3ccc(F)cc3)c3ccc(F)cc3)CC2)n1,13.4
4,CCCCN(CCCC)CC(O)c1cc(Cl)cc2c1-c1ccc(Cl)cc1/C2=C/c1ccc(Cl)cc1 (centres unmarked),5.93
5,CC(=O)OCC(=O)[C@@]1(O)CC[C@H]2[C@@H]3CCC4=CC(=O)CC[C@]4(C)[C@@]3(F)[C@@H](O)C[C@@]21C,17.7
6,CO[C@H]1O[C@@H]2O[C@@]3(C)CC[C@H]4[C@H](C)CC[C@@H]([C@H]1C)[C@@]24OO3,48.7
7,CN1C(C(=O)Nc2ccccn2)=C(O)c2ccccc2S1(=O)=O,6.97
8,CC(=O)OCC(=O)[C@@]1(O)CCC2C3CCC4=CC(=O)CC[C@]4(C)[C@@]3(F)[C@@H](O)C[C@@]21C (some centres unmarked),12.2
9,CN1C2C[C@@H](OC(=O)[C@H](CO)c3ccccc3)CC1[C@@H]1O[C@H]21,0.52
10,N=C(NCCCCCCNC(=N)NC(=N)Nc1ccc(Cl)cc1)NC(=N)Nc1ccc(Cl)cc1,63.6
11,CCCc1nc(C(C)(C)O)c(C(=O)O)n1Cc1ccc(-c2ccccc2-c2nn[nH]n2)cc1,21.5
12,CCN(CC)CCNc1ccc(CO)c2sc3ccccc3c(=O)c12,0.0147
13,CC[C@H](NC(C)C)[C@H](O)c1ccc(O)c2nc(O)ccc12,6.56
14,CCC(=O)O[C@H]1[C@H](O[C@@H]2[C@@H](C)[C@H](O[C@H]3C[C@@](C)(OC)[C@@H](O)[C@H](C)O3)[C@@H](C)C(=O)O[C@H](CC)[C@@](C)(O)[C@H](O)[C@@H](C)C(=O)[C@H](C)C[C@@]2(C)O)O[C@H](C)C[C@@H]1N(C)C,4.56
15,C=CCCCCCCCCC(=O)O [735790-L3],30.5
16,COc1cc(N)c(Cl)cc1C(=O)N[C@@H]1CCN(CCCOc2ccc(F)cc2)C[C@@H]1OC,1.93
17,CCN(CC)C(=O)C1(c2ccccc2)CC1CN (centres unmarked),21.4
18,COc1ccc2cc([C@H](C)C(=O)O)ccc2c1 [130714-L6],22.7
19,Cc1c(N(C)C)c(=O)n(-c2ccccc2)n1C,29.7
20,CN1CCN(C(=O)O[C@H]2c3nccnc3C(=O)N2c2ccc(Cl)cn2)CC1,9.05
21,C[C@]12CCC3c4ccc(OS(=O)(=O)O)cc4CCC3C1CCC2=O (some centres unmarked),-1.63
22,CC1(C)O[C@]2(C)CC[C@H]1CC2,17.9
23,O=C(Nc1ccccc1)OCC(CN1CCCCC1)OC(=O)Nc1ccccc1 (centres unmarked),9.34
24,Cc1cc2nc3c(=O)[nH]c(=O)nc-3n(C[C@H](O)[C@H](O)[C@H](O)CO)c2cc1C,14.9
25,O=C(O)[C@H](CC(=O)N1C[C@H]2CCCC[C@H]2C1)Cc1ccccc1,22.1
26,CN/C(=C\[N+](=O)[O-])NCCSCc1csc(CN(C)C)n1,23.7

row,Structure (SMILES),% Inhibition [%]
1,CCN1CCN(C(=O)N[C@@H](C(=O)N[C@@H]2C(=O)N3C(C(=O)O)=C(CSc4nnnn4C)CS[C@H]23)c2ccc(O)cc2)C(=O)C1=O,19.8
2,COc1ccccc1N1CCN(CCCNc2cc(=O)n(C)c(=O)n2C)CC1,37.2
3,O=C(O)CCCCC(=O)O,25.4
4,O=C(O)CCCO,19
5,Cc1ncc([N+](=O)[O-])n1CC(C)O (centres unmarked),35.8
6,COc1cc2nc(N(C)CCCNC(=O)C3CCCO3)nc(N)c2cc1OC (centres unmarked),24.3
7,NC[C@H](O)c1ccc(O)c(O)c1 [130720-L3],14.8
8,CC(=O)OCC(=O)[C@@]1(O)CCC2C3CCC4=CC(=O)CC[C@]4(C)C3[C@@H](O)C[C@@]21C (some centres unmarked),33.3
9,CC1(C)S[C@@H]2[C@H](NC(=O)[C@H](NC(=O)N3CCN(S(C)(=O)=O)C3=O)c3ccccc3)C(=O)N2[C@H]1C(=O)O,18.9
10,CN1C2CCC1CC(OC(=O)[C@H](CO)c1ccccc1)C2 (some centres unmarked),23
11,CC(C)/N=C(N)/N=C(\N)Nc1ccc(Cl)cc1 [131550-L2],9.42
12,CN1[C@@H]2C[C@@H](OC(=O)[C@H](CO)c3ccccc3)C[C@H]1[C@@H]1O[C@@H]12,20.7
13,C[N+](C)(C)CCOC(N)=O,-7.4
14,C=CCC1(C(C)CCC)C(=O)NC(=O)NC1=O (centres unmarked),11.2
15,O=C(Nc1cccc2c(=O)cc(-c3nn[nH]n3)oc12)c1ccc(OCCCCc2ccccc2)cc1,-2.25
16,CO[C@@H]1[C@@H](OC(N)=O)[C@@H](O)[C@H](Oc2ccc3c(O)c(NC(=O)c4ccc(O)c(CC=C(C)C)c4)c(=O)oc3c2C)OC1(C)C,9.7
17,CC[C@H]1OC(=O)[C@H](C)[C@@H](O[C@H]2C[C@@](C)(OC)[C@@H](O)[C@H](C)O2)[C@H](C)[C@@H](O[C@@H]2O[C@H](C)C[C@H](N(C)C)[C@H]2O)[C@](C)(O)C[C@@H](C)CN(C)[C@H](C)[C@@H](O)[C@]1(C)O,23.9
18,COc1cc2ncnc(Nc3ccc(F)c(Cl)c3)c2cc1OCCCN1CCOCC1 [756745-L3],-9.92
19,CN(C)CCOC(c1ccc(Cl)cc1)c1ccccn1 (centres unmarked),7.85
20,CO/N=C(\C(=O)N[C@@H]1C(=O)N2C(C(=O)O)=C(COC(N)=O)CS[C@H]12)c1ccco1,11.5
21,N=C(N)N,14.8
22,C[N+]1(C)[C@H]2CC(OC(=O)[C@H](CO)c3ccccc3)C[C@H]1C1OC12 (some centres unmarked),14.3
23,COC(=O)C1[C@H]2C[C@H]3c4[nH]c5ccccc5c4CCN3C[C@@H]2CC[C@@H]1O (some centres unmarked),22.5
24,CCN(CC)CCNC(=O)c1c(C)[nH]c(/C=C2\C(=O)Nc3ccc(F)cc32)c1C,6.48
25,CC(C)/N=C(N)/N=C(\N)Nc1ccc(Cl)cc1 [131550-L3],10.7
26,CO[C@H]1/C=C/O[C@@]2(C)Oc3c(C)c(O)c4c(O)c(c(/C=N\N5CCN(C)CC5)c(O)c4c3C2=O)NC(=O)/C(C)=C\C=C\C(C)[C@H](O)[C@@H](C)[C@@H](O)[C@@H](C)[C@@H](OC(C)=O)[C@@H]1C (some centres unmarked),30.6

row,Structure (SMILES),% Inhibition [%]
1,CO/N=C(/C(=O)NC1C(=O)N2C(C(=O)O)=C(C[N+]3(C)CCCC3)CSC12)c1csc(N)n1 (centres unmarked),21.4
2,CC(=O)Nc1c(I)c(C(=O)N[C@H]2C(O)O[C@H](CO)[C@@H](O)[C@@H]2O)c(I)c(N(C)C(C)=O)c1I (some centres unmarked),8.04
3,CCCCCN(C)CCC(O)(P(=O)(O)O)P(=O)(O)O [756736-L2],25.4
4,Cc1nnc(SCC2=C(C(=O)O)N3C(=O)[C@@H](NC(=O)Cn4cnnn4)[C@H]3SC2)s1,10.9
5,OC[C@H]1O[C@@](CO)(OC[C@@]2(O)O[C@H](CO)[C@@H](O)[C@@H]2O)[C@@H](O)[C@@H]1O,26.1
6,C1CCN2C[C@@H]3C[C@H](CN4CCCC[C@@H]34)[C@H]2C1,-35.5
7,COc1cc(N)c(Cl)cc1C(=O)N[C@H]1CCN(CCCOc2ccc(F)cc2)C[C@H]1OC,9.62
8,CCN[C@@H](C)Cc1cccc(C(F)(F)F)c1,20.1
9,Nc1nc(O)ncc1F,15.6
10,Cc1c(C(N)=O)cc([N+](=O)[O-])cc1[N+](=O)[O-],20.6
11,O=C(NCCCN1CCOCC1)c1ccc(Cl)cc1,17.5
12,C[C@]12CCC3c4ccc(O)cc4CCC3C1C[C@@H](O)[C@@H]2O (some centres unmarked),-15
13,CC[N+](CC)(CC(=O)Nc1c(C)cccc1C)Cc1ccccc1,14
14,Clc1ccc(C(Cn2ccnc2)OCc2ccsc2Cl)c(Cl)c1 (centres unmarked) [735884-L3],5.23
15,CC(=O)S[C@@H]1CC2=CC(=O)CC[C@]2(C)[C@H]2CC[C@@]3(C)[C@@H](CC[C@@]34CCC(=O)O4)C12 (some centres unmarked),28
16,O=C(O)CCC(=O)OC[C@@H](NC(=O)C(Cl)Cl)[C@H](O)c1ccc([N+](=O)[O-])cc1,-36.5
17,CC(=O)/N=c1\sc(S(N)(=O)=O)nn1C,11.1
18,CC1OC1P(=O)(O)O (centres unmarked) [131204-L2],12.9
19,N[C@@H](CSSC[C@H](N)C(=O)O)C(=O)O,-0.0671
20,C[N+](C)(C)CCCCCC[N+](C)(C)C,26
21,C=CC[C@]1(O)CC[C@H]2[C@@H]3CCC4=CCCC[C@@H]4[C@H]3CC[C@@]21C,5.59
22,CO[C@@H]1[C@@H](O[C@@H]2O[C@H](C)[C@@H](O[C@H]3C[C@@](C)(O)[C@H](O)[C@H](C)O3)[C@H](N(C)C)[C@H]2O)[C@@H](CC=O)C[C@@H](C)[C@@H](O[C@H]2CC[C@H](N(C)C)[C@@H](C)O2)/C=C/C=C/C[C@H](C)OC(=O)C[C@H]1O,4.48
23,CN/C(=C\[N+](=O)[O-])NCCSCc1ccc(CN(C)C)o1,68.1
24,NCCCC(N)C(=O)O (centres unmarked) [131504-L4],14.1
25,CN(C)c1ccc(C(=C2C=CC(=[N+](C)C)C=C2)c2ccc(N(C)C)cc2)cc1,61.7
